# Measured values published in ChEMBL document CHEMBL3988442, “University of Dundee, Small-Polar-MMV Screening Library” (2021).
# Hit rate of the full screen: of about 48,000 compounds, about 13,000 (27%) showed an effect of 50% or more. This is one part of the list.
# System: Wolbachia pipientis
# Experiment: Anti-Wolbachia Cell-Based Screen
# Format: functional
# Set-up: scale not given: in the data most compounds retested in dose-response had high values
# Details: 5 µM
row,SMILES,Percent Effect [%]
1,O=C(O)C(F)(F)F.O=C([C@@H]1COC[C@H]2CN(C3CCOCC3)C[C@H]21)N1CCCO1,1.407
2,NC(=O)C1(c2cnccn2)CCCN1Cc1cc2ccccc2o1 (stereo not given),-3.809
3,CCn1ccnc1CN1C[C@@H](CN2CCCC2)[C@@H](CO)C1,-1.438
4,CN(Cc1noc2c1CCCC2)C(=O)C1Cc2ccccc2CN1C (stereo not given),9.151
5,COCCC(=O)N1Cc2cnc(Cc3ccc(OC)cc3)nc2C1,-12.22
6,CS(=O)(=O)CCC(=O)NC(c1ccc(F)cc1)C(F)(F)F (stereo not given),-10.12
7,Cc1ccccc1N1CCCN(c2ccncn2)CC1,-18.24
8,Cc1oc(-c2ccco2)nc1CC(=O)N1CCC(C(O)C(F)(F)F)CC1 (stereo not given),3.492
9,CN(CCc1nc(-c2cccc(Cl)c2)no1)CCn1cccn1,14.68
10,Cc1c(NC(=O)c2noc3c2CCCC3)cnn1C,77.55
11,CCN1C(=O)C(c2ccccc2)CC12CCN(c1ncccn1)CC2 (stereo not given),-1.132
12,CNC(=O)[C@@H]1[C@H]2CN(Cc3ccoc3)CCN2C[C@H]1c1ccccc1,117.2
13,CC(C)Nc1cc(N2CCN(Cc3ccccc3)C(CCO)C2)ncn1 (stereo not given),10.47
14,COc1cccc(C)c1C(=O)N1CCc2ncnc(NCCO)c2CC1,-30.82
15,CC(=O)Nc1nc(C(=O)Nc2ccc(F)cc2)cs1,-0.1776
16,COc1coc(C(=O)Nc2nc(-c3ccncc3)cs2)cc1=O,126.8
17,Cc1cc(-c2cnn(CCNC(=O)C3CC3)c2C2CC2)on1,8.757
18,CCS(=O)(=O)N1CCC2(CC1)CC(Oc1ccccn1)CO2.O=C(O)C(F)(F)F (stereo not given),11.25
19,CNC(=O)c1cccc(C2CNCCN2C(=O)C2CCNCC2)c1 (stereo not given),105.9
20,O=C(NCc1ccccn1)c1cc2n(n1)CCNC2,99.68
21,COc1cccc(OCC(=O)NS(=O)(=O)c2ccc(C)s2)c1,7.75
22,CSc1nc(C2CC2)nc(C)c1C(=O)NCc1cc(C)on1,-0.6929
23,Cc1ccc(CCC(=O)N2CCOCC2)cc1Cl,-2.511
24,CNc1cc(N2CCCC2CNCc2c[nH]nc2C(C)(C)C)ncn1 (stereo not given),0.4855
25,COCC(=O)N1CCC2(CC1)CC(COC)N(c1ncccn1)C2.O=C(O)C(F)(F)F (stereo not given),-2.409
26,CCN(CC1CCCO1)C(=O)Nc1ccc(F)cc1OC (stereo not given),-0.9971
27,COC(=O)N1CCC(Oc2ccc(C(=O)NCCN(C)C)cc2Cl)CC1,19.93

row,SMILES,Percent Effect [%]
1,CCS(=O)(=O)N1CCC(OC)c2ccccc2N(CC(=O)NC)C(=O)C1 (stereo not given),115.1
2,CNC(=O)CN(C)C(=O)c1ccc(-c2nc(C)cs2)cc1,115.5
3,Cc1nc(CNC(=O)NCC(O)c2ccc(F)c(F)c2)cs1 (stereo not given),9.084
4,COCCNC(=O)c1ccc2c(=O)n3c(nc2c1)CCN(C)CC3,94.74
5,O=C(NC1CC1)[C@H]1[C@@H]2CN(Cc3ccc(-c4ccn[nH]4)s3)C[C@@H]21,-3.84
6,O=C(CCc1ccccc1Br)N1CC(S(=O)(=O)C2CCCCC2)C1,3.843
7,O=C(c1ccccc1Cl)N1CC[C@H](O)[C@@H](N2CCOCC2)CC1,95.8
8,CN1C(=O)CC(N(C)Cc2nc3ccccc3c(=O)[nH]2)C1=O (stereo not given),-8.963
9,Cn1cc(C(=O)N(Cc2ccco2)Cc2cccs2)ccc1=O,-5.076
10,COc1cc2c(cc1-c1nc3c(cnn3C(C)C(C)C)[nH]1)OCO2 (stereo not given),-3.309
11,O=S(=O)(c1c(Cl)nc2sccn12)N1CCCC2(CCNC2)C1 (stereo not given),-7.424
12,Cc1ncc(C(=O)N2CC[C@@]3(O)CCN(C4CCCCC4)C[C@H]3C2)cn1,8.568
13,O=C(C1CCC1)N1CCN(c2snc3ccccc23)CC1,4.764
14,NCc1ccc(Oc2cccc(Cl)c2Cl)nc1,4.271
15,O=S(=O)(c1cccnc1)N1C[C@@H]2COC[C@]2(COCC2CC2)C1,5.387
16,CN(Cc1nc(-c2cccnc2)no1)C(=O)c1cnc2n1CCCC2,-9.583
17,CN(C)C(=O)c1cccnc1-c1ccc2c(c1)OCCO2,-4.201
18,Cc1cccc(NC2CCN(C(=O)Nc3cc(F)cc(F)c3)CC2)n1,-9.024
19,Cn1cc(C2CCCN2CC(=O)N(CCC#N)Cc2ccco2)cn1 (stereo not given),0.296
20,CCc1[nH]ncc1C(=O)N1CCCN(Cc2cnn(C)c2)CC1,-4.439
21,COc1cccc(CN2CC[C@H]3[C@@H](C2)[C@H](c2ccsc2)CN3C(C)=O)c1,146.6
22,Cc1nn(C)c(C)c1CN(C)c1nc(C2CC2)nc2c(C)nn(C)c12,9.92
23,O=C(NCCc1nc(C2CC2)no1)[C@H]1CNC[C@H](C(=O)N2CCCC2)C1,183.5
24,O=C(c1cccc(-n2cccn2)c1)N1CCOC(CCO)C1 (stereo not given),-0.5625
25,CO[C@@H]1CC[C@H]2[C@H]1OCCN2Cc1ccc(F)cc1.O=C(O)C(F)(F)F,109.6
26,COc1ncc(C2(O)CCN(Cc3ccccc3O)CC2)c(OC)n1,-6.313
27,COCC1CC2(CCN(Cc3cnn(C)c3)CC2)CN1c1ncccn1.O=C(O)C(F)(F)F.O=C(O)C(F)(F)F (stereo not given),-8.289

row,SMILES,Percent Effect [%]
1,COC(=O)[C@H]1C[C@@H](O)CCN1S(=O)(=O)c1ccc(F)cc1F,-1.254
2,CC(C)(C)c1cn2c(n1)C(CNCc1ccccn1)CCC2 (stereo not given),10.69
3,Cc1ccc(CNC(C)c2nnc3n2CCCC3)o1 (stereo not given),-12.78
4,CCS(=O)(=O)N1CCC2(CN(c3cccc(C)n3)C2)C1.O=C(O)C(F)(F)F,1.878
5,Cc1cc(NC(=O)NC(C)CN2CCN(c3ccccc3)CC2)on1 (stereo not given),-17.45
6,Cn1cc(CN2CCC3(CC2)CN(c2cccnc2)C(=O)CO3)cn1,89.07
7,CN(C)C(=O)CCNC(=O)NCc1ccc(Br)cc1Cl,9.255
8,CC(O)(CNc1ccccn1)c1ccccc1 (stereo not given),12.1
9,COc1cccc(CNCC2CN(C)CCO2)c1 (stereo not given),98.93
10,O=C1NCCCN1Cc1nc(-c2ccc(N3CCCCC3)cc2)no1,-15.88
11,CC1c2ncc(CNC(=O)C3CC3)n2CCN1Cc1cccnc1.O=C(O)C(F)(F)F.O=C(O)C(F)(F)F (stereo not given),100.5
12,Cn1cc(C(=O)Nc2cccc(CCN3CCCC3)c2)ccc1=O,-2.076
13,CC(C)CN1CC(c2nc(C3CC3)n[nH]2)CC1=O (stereo not given),4.423
14,Cc1cc(-c2cc(N)c(=O)n(CC(=O)NC3CCCCC3)n2)c(C)o1,117.4
15,O=C(NC1CC(=O)N(C2CC2)C1)c1cccs1 (stereo not given),3.357
16,NC(=O)c1cc(C2CCCN(C(=O)CCc3cccs3)C2)n[nH]1 (stereo not given),95.12
17,Cc1ccc(-c2nc(CSCCC(=O)NC(N)=O)co2)cc1,98.78
18,COc1cccc2c1CCN(C(=O)NCc1nnc3ccccn13)C2,-4.622
19,CCSc1ncc(-c2cc(C3CC3)nc(N)c2C#N)cn1,99.54
20,Cc1cccc(C(C(=O)NCCCc2nnc3ccccn23)N(C)C)c1 (stereo not given),-0.5328
21,COc1ccnc(N2CCN(C(=O)Cc3ccc(C#N)cc3)CC2)n1,1.226
22,COCCNC(=O)c1nn(-c2cccc(C(C)C)c2)cc1O,-7.047
23,CCc1ccc(O)c(C(=O)N2CCN(CC(=O)N(CC)CC)CC2)c1,11.73
24,O=C(CNC(=O)c1cnc2ccccc2c1O)NCCCn1ccnc1,9.933
25,CNC(=O)CN1CC[C@H]2CN(C(=O)c3cc[nH]n3)C[C@H]2C1.O=C(O)C(F)(F)F,106.6
26,CC(=O)N1CCO[C@@H]2CN(S(=O)(=O)c3ccccc3F)C[C@@H]2C1,-1.494
27,CS(=O)(=O)NC1CCN(C(=O)NCc2cc[nH]n2)CC1,108.2

row,SMILES,Percent Effect [%]
1,c1coc(CN2CCc3ncnc(C4CCOC4)c3CC2)c1 (stereo not given),-7.93
2,CCOC(=O)C1(CCOC)CCN(Cc2nccn2CC)CC1,-7.374
3,COc1ccc(OC)c(C2CCN(C(=O)C3CCOCC3)C2)c1 (stereo not given),3.237
4,Cc1nc[nH]c1CN1CCN(C(=O)CCC(F)(F)F)[C@H]2CS(=O)(=O)C[C@H]21,0
5,CCc1noc(CC)c1CC(=O)N1CCC(C(=O)NC(C)C)CC1,-12.02
6,COc1ncccc1-c1cc(C(N)=O)ccn1,12.1
7,COCc1nc(C(=O)N2CCN(Cc3ccsc3)CC2)cs1,-16.22
8,O=C(O)C(F)(F)F.O=C(O)C(F)(F)F.O[C@@H]1CCN(CC2CCOC2)[C@H]1Cc1cccnc1 (stereo not given in full),3.217
9,COc1ccc(CN2C[C@H](OCC3CCOCC3)[C@H]3COC[C@H]32)cc1.O=C(O)C(F)(F)F,2.727
10,CC(C)NS(=O)(=O)c1cc(C(=O)O)cc(-n2cc3c(n2)CCC3)c1,-3.943
11,CCc1nc(C2CCCN2CC(=O)Nc2nncs2)no1 (stereo not given),-0.024
12,CNS(=O)(=O)c1cccc(C(C)NCc2nccn2C(C)C)c1 (stereo not given),-13.68
13,CC1c2ncc(CNC(=O)C3CC3)n2CCN1Cc1ccsc1.O=C(O)C(F)(F)F (stereo not given),96.09
14,Cc1c(C(C)NC2CCN(C(C)C)CC2)cnn1-c1ccc(F)cc1F (stereo not given),-0.2198
15,Cc1cccc(CNc2nnc(C(C)C)o2)c1,-24.34
16,Cn1c(SCC(N)=O)nnc1-c1csc2c1CCCC2,119.7
17,COCCc1noc(-c2ccc(=O)[nH]c2)n1,-16.05
18,N#Cc1ccnc(N2CCN(C(=O)Cc3ccc4c(c3)CCO4)CC2)c1,-0.6491
19,CCC(C)NC(=O)CN1CCC2(CC1)OCCO2 (stereo not given),3.422
20,Cc1cnn(CC2CCCN2Cc2nnsc2Cl)c1 (stereo not given),-1.868
21,Cc1nnc(N2CCCC(CS(N)(=O)=O)C2)c(C#N)c1C (stereo not given),-0.6364
22,CC(C)CN1CC(C(=O)NCCc2c[nH]cn2)CC1=O (stereo not given),10.41
23,CCN(Cc1cccc(NC(=O)COCCOC)c1)C(C)=O,-8.699
24,COc1nc2ccccc2cc1CN1CCC(CNS(C)(=O)=O)C1 (stereo not given),-1.226
